In PubChem BioAssay (NCATS) one finds activation data, which are given here for 27 compounds.

Molecules are shown by their SMILES. Results filed as inconclusive are left out. Values without a mark were called inactive. The call rests on the fitted dose curve; in most records, active means well fitted activation curve with a large enough effect; inconclusive means small, poorly fitted or top-dose-only effect; inactive means no such curve, though single readings can be large or run the other way.

Cellular tumor antigen p53 (Homo sapiens), sequence (P04637 whole entry, looked up): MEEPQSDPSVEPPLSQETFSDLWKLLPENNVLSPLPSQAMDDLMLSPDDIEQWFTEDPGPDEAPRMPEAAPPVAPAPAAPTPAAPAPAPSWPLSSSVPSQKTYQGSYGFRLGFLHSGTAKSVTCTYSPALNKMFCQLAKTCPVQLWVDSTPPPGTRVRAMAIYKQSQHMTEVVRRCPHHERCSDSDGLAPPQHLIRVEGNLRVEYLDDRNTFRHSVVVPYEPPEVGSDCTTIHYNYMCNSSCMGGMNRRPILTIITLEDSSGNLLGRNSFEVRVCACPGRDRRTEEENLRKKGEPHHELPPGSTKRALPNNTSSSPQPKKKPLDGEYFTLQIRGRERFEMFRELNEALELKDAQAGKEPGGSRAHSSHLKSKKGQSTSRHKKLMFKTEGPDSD

This assay addresses Cellular tumor antigen p53 (Homo sapiens) (UniProt P04637). In words: Primary qHTS for small molecule compounds that upregulate eGFP-tagged delta133p53alpha (in N-terminal) cells. (AID 2060322).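 Further: series mostly up to about 56 µM; 0% = DMSO vehicle and 100% = reference activator; nearly all actives have a fitted effect of over 75% in size.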 Conditions: NCI-H358 eGFP-delta133p53alpha fluorescence, 24 h; activation: hits give high values. The procedure, abridged:
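NCI-H358 cells pre-induced 24 h with 10 ng/ml doxycycline for eGFP-delta133p53alpha, plated dox-free and exposed 24 h at 37C to titrated compounds. Fixed, Hoechst-stained; gated GFP peak intensity by laser scanning cytometry, normalized to DMSO (0%) and 57.5 uM 5-azacytidine (100%).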
(In general: Quantitative high-throughput screening tests each substance at several concentrations.)
On to `Cc1ccc(Cn2nc(C(=O)N[C@@H]3C(C)(C)[C@@H]4CC[C@@]3(C)C4)cc2-c2ccc(Cl)c(C)c2)cc1`, for which the activation was -9.82%. With `COc1ccsc1CNCC[C@@]1(c2ccccn2)CCOC2(CCCC2)C1` the figure was -0.333%; with `C=C1CC[C@H]2[C@@H](/C=C(\C)C(=O)[C@@]3(OC(C)=O)C[C@H](C)[C@H](OC(=O)c4ccccc4)[C@@H]3[C@H]1OC(C)=O)C2(C)C`, -11.5%; with `COC(=O)[C@@]1(C)C(=O)C=C[C@]2(C)c3c(O)cc(C(C)C)cc3[C@H](O)[C@@H](OC(C)=O)C12` (some centres not stated), -3.05%. In the case of `COC(=O)C12C(=O)C(C)(O)C(=O)C1(C)C(C)=CC1C34CCC(OC3=O)C(C)(CO)C4CCC12C` (configuration not stated), the activation was -16.8%. Take `CN1C(=O)c2ccccc2NC(=O)[C@]12O[C@@H]2c1ccccc1`: the activation is -0.763%. The result for `C[C@]12CC[C@H](O[C@@H]3O[C@H](CO)[C@@H](O)[C@H](O)[C@H]3O[C@@H]3O[C@H](CO)[C@@H](O)[C@H](O)[C@H]3O)CC1=CC[C@@H]1[C@@H]2CC[C@]2(C)[C@@H](C3=CC(=O)OC3)CC[C@]12O` reads 8.93%; that for `C[C@]12CCC(=O)C=C1CC[C@@H]1[C@@H]2[C@@H](O)C[C@]2(C)C(=O)CC[C@@H]12`, 11%; that for `CN1C(=O)N(c2ccc(C#N)c(C(F)(F)F)c2)C(=O)[C@@]1(CO)c1ccccc1`, -3.67%. As to `C[C@]12CC[C@H](OC3OC(CO)C(O)C(O)C3OC3OC(CO)C(O)C(O)C3O)C[C@@H]1CC[C@@H]1C2CC[C@]2(C)[C@@H](C3=CC(=O)OC3)CC[C@]12O` (some centres not stated), the activation is 13.4%. With `CC(C)C1(OO)C=C2C(=O)CC3C(C)(C(=O)O)CCCC3(C)C2CC1` (configuration not stated), the activation was 11.5%. The result for `CCC(C)(O)C1(C(=O)O)COC(=O)C1` (configuration not stated) reads 6.25%; that for `C/C=C(\C)C(=O)OC1CC2C(CC=C3CC(OC4CC(OC)C(OC5CC(OC)C(OC6OC(C)C(OC7OC(CO)C(O)C(O)C7O)C(OC)C6O)C(C)O5)C(C)O4)CCC32C)C2(O)CCC(C(C)=O)C12C` (configuration not stated), -6.25%. For the compound `CC[C@@H]1C[C@H]2CC[C@H](O2)[C@H](C)C(=O)O[C@@H](C)C[C@@H]2CC[C@@H](O2)[C@@H](C)C(=O)O[C@H](C)C[C@H]2CC[C@H](O2)[C@H](C)C(=O)O[C@@H](C)C[C@@H]2CC[C@@H](O2)[C@@H](C)C(=O)O1`, the activation was -13.7%. For the compound `C=C(C)[C@@]12O[C@@H]1[C@@]1(C)C(=C[C@H]2O)CC[C@@H](O)[C@@H]1C`, the activation is 8.4%. Turning to `CCC1C2CC3C4N(C)c5ccccc5C45CC(C2C5O)N3C1O` (configuration not stated), the activation was 9.82%.

As to `C=C1C2(C)CC3C(C)(O)C4=CC(=O)OC(C)(C)C4=CCC3(C)C13C(=O)OC(C)C3(O)C2=O` (configuration not stated), the activation is -0.763%.

`CC(=O)C1CCC2C3CCC4C[C@@H](O)CCC4(C)C3CCC12C` (some centres not stated): the activation is -2.33%.

Regarding `CC(C)[C@H](NC(=O)c1nn(Cc2ccc(F)cc2)c2ccccc12)C(N)=O`, the activation was -6.68%. With `CO[C@@H]1[C@@H](O)[C@@H](O[C@H]2CC[C@]3(C=O)C4CC[C@]5(C)[C@@H](C6=CC(=O)OC6)CC[C@]5(O)[C@@H]4CC[C@H]3C2)O[C@@H](C)[C@H]1O[C@@H]1O[C@H](CO[C@@H]2O[C@H](CO)[C@@H](O)[C@H](O)[C@H]2O)[C@@H](O)[C@H](O)[C@H]1O` (some centres not stated) the figure was -9.92%. With `CCC1(O)CCC2C3CCC4=CC(=O)CCC4C3CCC21CC` (configuration not stated) the figure was -2.33%; with `CC12CCC3C(C1)c1c(cc(O)c(C(=O)c4ccccc4)c1OC3(C)C)O2` (configuration not stated), -17.6%; with `CC1=CC2/C=C(\C)CCC(O)C3OC(C)(C)OC3CC(=O)OC23C(=O)NC(CC(C)C)C3C1C` (configuration not stated), 6.87%.

`CCOC(=O)NC(C)(C)Cc1ccc(Cl)cc1`: the activation was -6.33%.

`C[C@]12CC[C@H](O)CC1=CC[C@@H]1C2CC[C@]2(C)[C@@H](C3=CC(=O)OC3)CC[C@]12O` (some centres not stated): the activation was 2.29%. With `C/C=C(\C)C(=O)OC1C(C)OC(OC2C(C)OC(OC3CCC4(C)C(=CCC5C4CCC4(C)C(C(C)OC6OC(COC7OC(CO)C(O)C(O)C7O)C(O)C(O)C6O)CCC54O)C3)CC2OC)C(O)C1OC` (configuration not stated) the figure was 0.763%; with `C=C(C)[C@H]1O[C@H]2CC[C@@]3(C)[C@@](O)(CC[C@H]4[C@@H]5OC(C)(C)[C@H]6C[C@@H]7C(=C)Cc8c(Cl)cc9[nH]c(c5c9c8[C@@]76O)[C@@]43C)[C@]23O[C@@H]3[C@H]1O`, -8.93%.
